Test results as given in PubChem BioAssay (Tox21).
Records with an inconclusive call do not appear. Values without a mark were called inactive. Calls of active or inactive are those of the source. The call rests on the fitted dose curve.

Molecular target: Muscarinic acetylcholine receptor M1 (Homo sapiens) (UniProt P11229)
Assay: Cholinergic receptor muscarinic 1 (CHRM1) small molecule antagonists, cell-based qHTS assay (AID 1963588); further: nearly all actives have a fitted effect of over 40% in size
Details: CHRM1-CHO antagonist mode, calcium flux fluorescence; series mostly up to 61.5 µM; activity, negative = inhibition: at the top concentration
Procedure, shortened: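 CHRM1-CHO calcium-flux assay, antagonist mode. Cells were seeded 18 h, dye-loaded 1 h at 37 C and given compound for 5 min at RT, then acetylcholine was added at 50nM. FDSS fluorescence was read 3 min; 15 concentrations, three runs.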
On the % scale 0 is the no-effect control and ±100 the full control effect; potency means the concentration at half of the fitted maximal effect.

Muscarinic acetylcholine receptor M1 (Homo sapiens), sequence (P11229 whole entry, looked up): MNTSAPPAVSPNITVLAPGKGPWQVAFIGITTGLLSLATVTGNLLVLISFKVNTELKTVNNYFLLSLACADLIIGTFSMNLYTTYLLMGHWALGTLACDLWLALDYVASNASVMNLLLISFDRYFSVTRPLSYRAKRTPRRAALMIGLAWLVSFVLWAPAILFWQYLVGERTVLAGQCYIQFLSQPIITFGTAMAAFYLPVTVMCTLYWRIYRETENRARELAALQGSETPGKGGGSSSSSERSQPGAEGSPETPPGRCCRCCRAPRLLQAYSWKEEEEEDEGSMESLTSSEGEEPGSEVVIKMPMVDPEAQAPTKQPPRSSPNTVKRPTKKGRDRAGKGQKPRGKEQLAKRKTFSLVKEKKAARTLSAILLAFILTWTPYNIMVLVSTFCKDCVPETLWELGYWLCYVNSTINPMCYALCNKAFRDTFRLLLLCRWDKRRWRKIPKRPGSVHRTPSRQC

Compared with `CC1CCC(CO)CC1` (stereo unspecified), `OCCC1CCCCN1` (stereo unspecified) is higher in “activity, negative = inhibition” value: -2.83% for the first, 14.4% for the second.

Going from `Cc1c[nH]c(=S)[nH]c1=O` to `CC1=C(O)C(=O)CO1`, the “activity, negative = inhibition” value falls from 2.05% to -1.1%.

Going from `CC(=O)OC1C2(C)CCC(C2)C1(C)C` (stereo unspecified) to `CC(C)CCCCCCOC(=O)C1CCCCC1C(=O)OCCCCCCC(C)C` (stereo unspecified), the “activity, negative = inhibition” value rises from 0.404% to 7.55%.

First: O=C(O)c1ccc(S(=O)(=O)O)cc1C(=O)O
Second: O=S(=O)(O)c1cc(O)c2ccc(Nc3ccccc3)cc2c1
The “activity, negative = inhibition” value of the first is higher: 7.94% for the first, 5.34% for the second.

First: CCCOC(=O)CCCCC(=O)OCCC
Second: CCCCCCCCCCl
The “activity, negative = inhibition” value of the first is lower: -6.83% for the first, -0.53% for the second.

First: O=C1CCCCCCCCCCCC(=O)OCCO1
Second: CC1CCC(=O)C1=O (stereo unspecified)
The “activity, negative = inhibition” value of the first is lower: -19.4% for the first, 3.73% for the second.

First: SC1CCCC1
Second: NC(=O)N(O)[C@@H]1COc2cc(OCc3ccccc3)ccc21
The “activity, negative = inhibition” value of the first is lower: -13.3% for the first, -11.2% for the second.

Going from `N#CCCN(CCO)CCO` to `OCCCCCCCCCCCCBr`, the “activity, negative = inhibition” value falls from 14.8% to 7.6%.

Compared with `CC(C)O.CC(C)O.CCOC(=O)/C=C(\C)O.CCOC(=O)/C=C(\C)O.[Ti]`, `C=C(C)C(=O)OCCOc1ccccc1` is higher in “activity, negative = inhibition” value: -1.88% for the first, 7.31% for the second.

First: Cc1ccc2ccc3cccc4ccc1c2c34
Second: Nc1ccc2cc(S(=O)(=O)O)cc(O)c2c1N=Nc1ccccc1C(F)(F)F
The “activity, negative = inhibition” value of the first is higher: 17.4% for the first, 13.5% for the second.

First: CCN1C=CN(C)C1C (stereo unspecified)
Second: Cc1c(N)cccc1N
The “activity, negative = inhibition” value of the first is lower: -20.8% for the first, 7.38% for the second.

Compared with `Oc1cccc(Nc2ccccc2)c1`, `NNC(=O)OCc1ccccc1` is lower in “activity, negative = inhibition” value: 6.75% for the first, -16.5% for the second.

First: COP(=O)(OC)OC(c1ccc(Cl)cc1)P(=O)(OC)OC (stereo unspecified)
Second: COc1ccc(CCN(C)CCCN2CCc3cc(OC)c(OC)cc3CC2=O)cc1OC
The “activity, negative = inhibition” value of the first is higher: 21.1% [at 28.3 µM] for the first, 7.62% [at 28.3 µM] for the second.

Going from `Cn1cc(C(=O)[C@@H]2CCc3nc[nH]c3C2)c2ccccc21` to `Cc1cc(O)c2c(O)c3c(O)cccc3cc2c1`, the “activity, negative = inhibition” value rises from 0.336% [at 28.3 µM] to 7.64% [at 28.3 µM].

First: CN1C(CSCC(F)(F)F)Nc2cc(Cl)c(S(N)(=O)=O)cc2S1(=O)=O (stereo unspecified)
Second: Cc1ncc([N+](=O)[O-])n1CC(O)CCl (stereo unspecified)
The “activity, negative = inhibition” value of the first is lower: -6.12% [at 28.3 µM] for the first, -0.394% [at 28.3 µM] for the second.

First: CCCCOCCOCCOCc1cc2c(cc1CCC)OCO2
Second: C[C@@H]1C[C@H]2[C@@H]3C[C@H](F)C4=CC(=O)C=C[C@]4(C)[C@@]3(F)[C@@H](O)C[C@]2(C)[C@@]1(O)C(=O)CO
The “activity, negative = inhibition” value of the first is lower: -7.89% [at 28.3 µM] for the first, 10.8% [at 28.3 µM] for the second.

For `C/C=C/C=N/NC(=O)c1ccncc1`, the “activity, negative = inhibition” value was 11% [at 28.3 µM].

Going from `CCC(Cl)CC(Cl)C(Cl)C(Cl)C(Cl)C(C)Cl` (stereo unspecified) to `CCCC(=O)O[C@]1(C(=O)COC(=O)CC)CC[C@H]2[C@@H]3CCC4=CC(=O)CC[C@]4(C)[C@H]3[C@@H](O)C[C@@]21C`, the activity, negative = inhibition rises from -3.76% [at 12.6 µM] to 0.329% [at 12.6 µM].

For `COc1ccc2cc1Oc1ccc(cc1)C[C@H]1c3c(cc4c(c3Oc3cc5c(cc3OC)CCN(C)[C@@H]5C2)OCO4)CCN1C`, the Potency was 20.5 µM (active).
